Rows were chosen to be rich in hits. Some 18% of all compounds tested hit in one or more screens of this group.
RORg inh – blocks mouse ROR gamma transcriptional activity. Drosophila S2 Gal4-RORgamma UAS-luciferase reporter, 20 h. Potency, µM (top dose mostly 53.6 µM), inactives show top-dose activity change, negative = inhibition, actives largely listed as inhibitors. 310,000 tested, 5.4% active; also: potency is read from the fitted curve at half-maximal effect; nearly all actives have a fitted effect of over 60% in size
Target sequence (P51450 whole entry, looked up, the tested form may be a part): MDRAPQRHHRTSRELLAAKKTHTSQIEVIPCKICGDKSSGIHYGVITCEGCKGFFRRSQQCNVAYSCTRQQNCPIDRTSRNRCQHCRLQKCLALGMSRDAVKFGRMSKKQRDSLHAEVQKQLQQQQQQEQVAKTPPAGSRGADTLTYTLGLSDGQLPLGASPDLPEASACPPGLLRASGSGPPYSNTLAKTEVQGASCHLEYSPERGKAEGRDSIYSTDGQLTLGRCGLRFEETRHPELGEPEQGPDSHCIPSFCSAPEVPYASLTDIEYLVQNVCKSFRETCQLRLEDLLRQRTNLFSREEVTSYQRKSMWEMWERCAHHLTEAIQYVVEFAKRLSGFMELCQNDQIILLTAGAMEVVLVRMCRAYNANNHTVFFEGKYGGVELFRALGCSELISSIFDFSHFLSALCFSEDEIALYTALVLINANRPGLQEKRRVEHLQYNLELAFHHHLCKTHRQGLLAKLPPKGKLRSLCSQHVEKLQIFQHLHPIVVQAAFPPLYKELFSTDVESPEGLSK
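Stable Schneider cell line, Gal4 DNA-binding domain fused to ROR gamma, UAS-luciferase. Cmpd 1 hr RT → CuSO4 700 uM final → 20 hr RT → luciferase reagent 10 min → luminescence.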
DT40 TDP1 no CPT – qHTS for Inhibitors of human tyrosyl-DNA phosphodiesterase 1 (TDP1): qHTS in cells in absence of CPT | DT40 Tdp1-/- hTDP1 cells, no CPT, ATP luminescence, 48 h | Potency, µM (doses to about 46.2 µM), without a hit: at the highest dose activity change, negative = growth inhibition, usual class: inhibitors | 420,000 tested, 15% active; also: potency is read from the fitted curve at half-maximal effect; nearly all actives have a fitted effect of over 55% in size
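Chicken DT40 Tdp1-/- cells complemented with human TDP1, screened without camptothecin (DMSO vehicle only), 400 cells/well. Compounds pin-transferred, cells incubated at 37 °C for at least 48 hr. Growth read as ATP-dependent luminescence (CellTiter-Glo, 30 min at RT).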
LDHA block – LDHA (human) enzyme inhibition; P00338; purified LDHA, NADH/diaphorase-resazurin fluorescence; active compounds read low; activity change, % (values are at about 110 or 230 µM); 480,000 tested, 0.15% active; AID 1347041; in the data active = activity change below about -30%; inconclusive = mostly about -25% to -30%;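 also: plate controls were DMSO wells for no effect and wells without enzyme for full effect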
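Enzyme activity of human lactate dehydrogenase 5 (2 nM; 0.06 mM NADH, 0.2 mM pyruvate, 5 min, RT) is measured via a resazurin/diaphorase fluorescence readout of residual NADH.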
DT40 TDP1 CPT – growth inhibition of DT40 Tdp1-/-;hTDP1 cells with camptothecin (screen for TDP1 inhibitors); chicken DT40 Tdp1-/-;hTDP1 cells + 20 nM CPT, ATP luminescence, 48 h; Potency, µM (titrated, usually from 46.2 µM), inactives show at the highest dose activity change, negative = growth inhibition, hits mostly inhibitors; 420,000 tested, 12% active; also: potency is read from the fitted curve at half-maximal effect; nearly all actives have a fitted effect of over 55% in size
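Chicken DT40 Tdp1-/- cells stably complemented with human TDP1 were seeded at 400 cells/well in medium containing 20 nM camptothecin, exposed to pin-transferred compounds, and grown at 37 °C for at least 48 hr. Viability was read as ATP luminescence.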
VP16 counter – inhibits Gal4-VP16 luciferase reporter, ROR gamma counter-screen; Drosophila S2 Gal4-VP16 UAS-luciferase, luminescence, 20 h; Potency, µM (highest dose often 53.6 µM), inactives show top-dose activity, negative = inhibition, usual class: inhibitors; 310,000 tested, 3.5% active; AID 2546;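 also: Gal4-VP16 expression switched on by copper sulfate through the metallothionein promoter; potency is read from the fitted curve at half-maximal effect; nearly all actives have a fitted effect of over 50% in size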
IL-1B inflam inh – blocks inflammasome-driven IL-1 beta release; THP-1 LPS/ATP IL-1B secretion, AlphaLISA, 16 h; active compounds read low; activity change, % at 57.5 µM; 360,000 tested, 4.7% active; AID 743279; in the data active = activity change below about -50%; inconclusive = mostly about -30% to -49%
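Secreted IL-1B measured by AlphaLISA bead assay after 16 h compound exposure of THP-1 cells; compounds (final up to 57.5 uM) added 1 h before LPS (250 ng/mL) and ATP (1.25 mM) stimulation; lower signal means less secretion.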
* marks the source's active call; other numbers are inactive results; ? = inconclusive; . = not tested or not shown. Unless noted, calls follow the shape of the dose curve; as a rule, active = well fitted curve in the direction sought with a large enough effect; inconclusive = small, poorly fitted or top-dose-only effect, or another doubt; inactive = no such curve, though single readings can be large; an effect the other way counts as inactive or inconclusive. Unless noted, % is scaled to controls: 0 for no effect and ±100 for the full control effect.

SMILES	RORg inh	DT40 TDP1 no CPT	LDHA block	DT40 TDP1 CPT	VP16 counter	IL-1B inflam inh
COc1ccc(OC)c(NC(=O)[C@H]2C[C@@H]3CCCN3[C@]23C(=O)Nc2c(C)cc(Cl)cc23)c1	.	.	12	.	.	.
O=C(N/N=C/c1cccs1)c1cc(-c2ccc3ccccc3c2)n[nH]1	3.2µM*	21µM*	-6	?	5µM*	?
CN1CCc2c(sc3nc(SCC(=O)N4CCOCC4)nc(N)c23)C1	-1%	18µM*	5	23µM*	2%	-21
COc1ccc(CC(=O)NO)cc1	.	?	8	-6%	.	.
CCCn1nc(C(=O)N2CCN(C(=O)C(C)C)CC2)c2ccccc2c1=O	.	.	1	.	.	.
COc1ccc(S(=O)(=O)N2CCc3ccccc32)cc1C(=O)N1CCN(c2ccncc2)CC1	.	.	1	.	.	.
CC(C)C[C@H]1CNC(=O)C(=O)N1CC1CCN(CCc2ccc(-c3ccccc3)cc2)CC1	.	-18%	0	-23%	.	-67*
Cc1ccccc1CNC(=O)Cn1cnc2c1c(=O)n(C)c(=O)n2C	.	.	4	.	.	.
Fc1ccc(-c2cn3cc(C(F)(F)F)cc(Cl)c3n2)cc1	-15%	-29%	-6	-2%	-18%	20
O=CNc1cccc(O)c1	.	.	1	.	.	.
COc1cc(/C=C2\CC(C(C)(C)C)C/C(=C\c3cc(OC)c(OC)c(OC)c3)C2=O)cc(OC)c1OC (stereo not drawn)	?	9.2µM*	-1	15µM*	-13%	-98*
O=C(CCN1C(=O)C2C3C=CC(C3)C2C1=O)N1CCN(c2ccccn2)CC1 (stereo not drawn)	-18%	-18%	-1	2%	-5%	-6
Cc1ccc(N(Cc2ccco2)C(=O)Cn2cnc3ccc(F)cc3c2=O)cc1	.	.	-5	.	.	.
c1ccc(Oc2cccc(OCCCCN3CCCC3)c2)cc1	-17%	18µM*	-8	?	1%	0
CSc1nnc(CSCc2ccc(Cl)cc2Cl)n1-c1ccccc1	-12%	20µM*	-4	?	0%	-16
C/C(=N\NC(N)=O)c1ccc(Cl)s1	17%	4%	-11	1%	-4%	14
O=c1c2ccc(Cl)cc2nc(-c2cccc(C(F)(F)F)c2)n1O	7.1µM*	3.7µM*	6	4.1µM*	3.5µM*	105
COc1ccc(-c2coc3c(C(=O)NCCc4ccccc4)cccc23)c(C)c1	.	16µM*	-5	16µM*	.	-28
CC1Cc2ccccc2N1S(=O)(=O)c1cnc(Cl)c(Cl)c1 (stereo not drawn)	-5%	10µM*	1	16µM*	-15%	?
CCCNC(=O)C(=O)NCC(c1ccc2c(c1)OCO2)N1CCN(c2ccc(F)cc2)CC1 (stereo not drawn)	9%	?	-2	?	1%	16
Cn1c(C(=O)Nc2ccc3c(c2)OCCO3)cc2c(=O)n(C)c3ccccc3c21	30%	12µM*	-4	13µM*	3%	-69*
O=C(NCC(c1cccnc1)N1CCN(c2ccccc2F)CC1)c1ccco1 (stereo not drawn)	-14%	23µM*	-3	?	1%	40
Cn1c(=O)c2c(nc(N/N=C/c3ccc(OC(=O)c4ccco4)cc3)n2Cc2ccccc2)n(C)c1=O	29%	8.2µM*	-2	12µM*	?	32
Cc1ccc2[nH]c(C(=O)N/N=C/c3ccccc3C(=O)O)c(-c3ccccc3)c2c1	15%	2%	-2	11%	-3%	18
CCCCN(C)Cc1c(C(=O)N2CCc3ccccc3C2)nc2ccc(Cl)cn12	-1%	?	-3	-28%	1%	29
SMILES	RORg inh	DT40 TDP1 no CPT	LDHA block	DT40 TDP1 CPT	VP16 counter	IL-1B inflam inh
COc1cc(OC)cc(C(=O)NC(=S)Nc2nnn(C)n2)c1	?	-1%	0	-4%	25µM*	0
O=C1NC[C@H](Cc2ccccc2)N(CC2CCN(CC3CCCC3)CC2)C1=O	.	-1%	-6	-6%	.	23
N#Cc1ccc(/C=C/C(=O)c2ccsc2)cc1	.	.	5	.	.	.
O=C(NC1CCN(Cc2ccccc2)CC1)c1cccc(OC(F)F)c1	24%	-20%	-3	-12%	1%	?
O=C(COC(=O)CSc1ccc([N+](=O)[O-])cc1)NCCCc1ccccc1	1%	?	2	15µM*	4%	6
CCc1nn2c(=O)cc(COC(=O)c3cccc(NC(=O)c4ccccc4Cl)c3)nc2s1	.	?	3	?	.	.
CC(CNC(=O)c1csc2c1CCCCC2)c1ccccc1 (stereo not drawn)	.	16µM*	-6	21µM*	.	.
O=C(CCCc1nc2ccccc2o1)NCc1ccc(F)cc1	.	.	1	.	.	.
CC1=C(C(=O)Nc2ccccc2C)C(c2ccc(C(=O)O)cc2)n2ncnc2N1 (stereo not drawn)	.	.	-1	.	.	.
CC(C)C(=O)NC(=S)Nc1nnn(C)n1	14µM*	-4%	3	2%	?	10
c1ccc(-c2noc(-c3ccc4ccccc4c3)n2)nc1	2.5µM*	23µM*	-4	?	2.2µM*	15
CC(=O)Nc1cc(-c2ccc(C(=O)N3CCOCC3)cc2)cn2c(-c3ccccc3)cnc12	.	?	2	?	.	-2
COc1ccccc1CNC(=O)C(=O)NCC(c1ccc2c(c1)OCO2)N1CCOCC1 (stereo not drawn)	.	?	-3	?	.	.
O=c1[nH]c2cc([N+](=O)[O-])ccc2c2ccc([N+](=O)[O-])cc12	.	15µM*	5	9.2µM*	.	7
COc1ccccc1N1CCN(C(=O)C2CCCN(S(=O)(=O)c3ccc(C)cc3)C2)CC1 (stereo not drawn)	.	10µM*	-6	16µM*	.	-26
COc1cc(C(=O)OCc2cc(=O)n3nc(C4CCCCC4)sc3n2)cc(OC)c1OC	.	10µM*	1	12µM*	.	.
CCOc1cc(-c2cc(-c3ccc(C)cc3)nc(N)c2C#N)ccc1O	10%	21µM*	8	?	-21%	18
COC(=O)[C@@]12CCCCN1[C@H](c1ccc(-c3cccc(Cl)c3)c(OC)c1)[C@@H]1C(=O)N(C)C(=O)[C@@H]12	.	21µM*	2	?	.	?
